High-throughput results deposited in PubChem BioAssay by National Center for Advancing Translational Sciences (NCATS).
Only some compounds are listed: those with a hit (about 11% of all), similar ones and a draw of the others.
HP1b binding inh – HTS for Inhibitors of HP1-beta Chromodomain Interactions with Methylated Histone Tails. Chromobox protein homolog 1 (Homo sapiens), P83916. AlphaScreen HP1-beta / biotin-H3K9me3 peptide binding. Potency, µM (titrated, usually from 114 µM), inactives show at the highest dose activity change, negative = inhibition, actives largely listed as inhibitors. actives 0.56% (n = 390,000); further: nearly all actives have a fitted effect of over 70% in size
Target sequence (P83916 whole entry, looked up): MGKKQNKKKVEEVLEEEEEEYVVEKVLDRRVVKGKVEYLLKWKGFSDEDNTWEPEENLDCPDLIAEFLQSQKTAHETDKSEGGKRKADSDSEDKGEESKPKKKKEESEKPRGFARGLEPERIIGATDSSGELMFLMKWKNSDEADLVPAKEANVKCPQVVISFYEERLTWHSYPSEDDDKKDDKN
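Compound inhibition of the preformed complex between 50 nM HP1-beta and 50 nM biotinylated H3K9me3 peptide was read by AlphaScreen. Buffer was PBS pH 7.4 with 0.01% Tween-20. Incubations ran 30 min at room temperature, with 10 ug/mL donor/acceptor beads.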
PLK1 PBD inh – qHTS for Inhibitors of PLK1-PDB (polo-like kinase 1 - polo-box domain): Primary Screen; AID 720504, 2013; actives 2.8% (n = 360,000); Serine/threonine-protein kinase PLK1 (Homo sapiens), P53350; Potency, µM, inactives show max response, negative = inhibition, actives largely listed as inhibitors; Plk1 PBD binding of FITC phosphopeptide, fluorescence polarization; further: series mostly up to about 57 µM; on the % scale 0 is the no-effect control and ±100 the full control effect; nearly all actives have a fitted effect of over 65% in size
VDR inhibitor – Inhibitors of the vitamin D receptor (VDR): qHTS; Vitamin D3 receptor (Homo sapiens), P11473; Potency, µM, for inactives: max response, negative = inhibition, most hits filed as inhibitors; actives 0.93% (n = 400,000); VDR-SRC2-3 peptide fluorescence polarization, 2 h; further: on the % scale 0 is the no-effect control and ±100 the full control effect
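Signal is fluorescence polarization, reporting how far test compounds block the interaction of VDR with the SRC2-3 coregulator peptide after a 2 h room-temperature incubation.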
JMJD2A Tudor inh – qHTS Assay for Inhibitors of JMJD2A-Tudor Domain; Lysine-specific demethylase 4A (Homo sapiens), O75164; AlphaScreen JMJD2A-Tudor / H3K4me3 peptide binding; Potency, µM (top dose mostly 114 µM), for inactives: top-dose activity change, negative = inhibition, actives largely listed as inhibitors; actives 4.4% (n = 390,000); AID 504339, 2011; further: on the % scale 0 is the no-effect control and ±100 the full control effect; nearly all actives have a fitted effect of over 50% in size
BAZ2B inh – qHTS Assay for Inhibitors of BAZ2B | Bromodomain adjacent to zinc finger domain protein 2B (Homo sapiens), Q9UIF8 | AlphaScreen BAZ2B-H3K14Ac peptide displacement | Potency, µM (doses to about 114 µM), for the others: at the top dose activity change, negative = inhibition, actives largely listed as inhibitors | actives 4.4% (n = 360,000); further: on the % scale 0 is the no-effect control and ±100 the full control effect; nearly all actives have a fitted effect of over 60% in size
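Inhibition is scored as reduced AlphaScreen emission. The BAZ2B/b-H3(5-23)K14Ac complex (50 nM each) in PBS pH 7.4, 0.01% Tween-20 meets compound (up to 110 uM) for 30 min at RT before bead addition.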
G9a block – qHTS Assay for Inhibitors of Histone Lysine Methyltransferase G9a; actives 8.8% (n = 350,000); G9a H3K9 monomethylation, AlphaScreen, 2 h; AID 504332, 2011; Histone-lysine N-methyltransferase EHMT2 (Homo sapiens), Q96KQ7; Potency, µM (series often up to 102 µM), without a hit: at the highest dose activity, negative = inhibition, actives largely listed as inhibitors; further: on the % scale 0 is the no-effect control and ±100 the full control effect; nearly all actives have a fitted effect of over 75% in size
Target sequence (Q96KQ7 913-1193 limits assumed): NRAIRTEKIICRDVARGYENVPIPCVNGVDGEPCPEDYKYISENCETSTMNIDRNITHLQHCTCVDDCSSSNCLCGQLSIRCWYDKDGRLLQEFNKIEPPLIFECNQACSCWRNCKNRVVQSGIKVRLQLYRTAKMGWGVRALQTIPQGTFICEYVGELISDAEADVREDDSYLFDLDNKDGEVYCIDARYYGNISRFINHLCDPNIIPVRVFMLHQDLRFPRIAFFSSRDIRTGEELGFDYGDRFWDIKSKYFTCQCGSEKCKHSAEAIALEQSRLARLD
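Methyltransferase reactions run at room temperature for 2 h (20 nM enzyme, 500 nM biotin-H3K9 peptide, 20 uM SAM) after a 15 min compound preincubation; product detected by AlphaScreen beads and anti-H3K9me1 antibody.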
The depositor's hits bear a star; u = inconclusive; x = no result shown; [ ] = remark or other dose. The call rests on the fitted dose curve; in most records, active means well fitted curve in the direction sought with a large enough effect; inconclusive means small, poorly fitted or top-dose-only effect, or another doubt; inactive means no such curve, though single readings can be large; an effect the other way counts as inactive or inconclusive. Potency means the concentration at half of the fitted maximal effect.

SMILES	HP1b binding inh	PLK1 PBD inh	VDR inhibitor	JMJD2A Tudor inh	BAZ2B inh	G9a block
COc1ccc(C(CNC(=O)c2ccc(NS(=O)(=O)c3cccc([N+](=O)[O-])c3)cc2)N2CCOCC2)cc1 (stereo not drawn)	23.3%	-1.4%	17.3%	-26.9%	-0.8%	x
COc1ccc(-c2nc3cccc(OC)c3c(=O)n2Cc2ccccc2)cc1COc1ccc(NC(C)=O)cc1	x	x	x	50.1µM*	x	x
Cc1cc(NC(=O)CSc2nnc(C3COc4ccccc4O3)n2N)no1 (stereo not drawn)	-6.9%	7.52µM*	u	-19.1%[11.4 µM]	-17.8%	u
COc1ccc(-n2c(=O)c3c4c(sc3n3c(=S)[nH]nc23)CCC4)cc1	15.5%	-17.9%	10.2%	10µM*	-14.4%	2.51µM*
CCOC(=O)c1c(NC(=O)COC(=O)CNC(=O)c2ccco2)sc(C)c1C	-16.3%	3.36µM*	u	39.8µM*	u	-5.1%[59 µM]
COc1ccc(N2CCN(CC(O)COc3ccccc3[N+](=O)[O-])CC2)cc1 (stereo not drawn)	u	4.0%	6.4%	28.2µM*	u	u
Clc1ccc(/C(Cc2nc3ccccc3[nH]2)=N\Nc2ccccc2)cc1	-11.3%	-8.4%	-24.3%	u	u	7.08µM*
CN(C)c1ccc(CNc2nc(-c3ccco3)nn2S(=O)(=O)c2ccc3ccccc3c2)cc1	u	x	12.4%	8.91µM*	8.91µM*	7.94µM*
COc1ccccc1NS(=O)(=O)c1cccc(C(=O)N/N=C/c2c(C)nn(-c3ccccc3)c2N2CCCC2)c1	11.5%	-8.0%	-16.4%	-25.2%	-30.1%	-5.4%[59 µM]
CN(C(=O)CSc1nc2c(cnn2-c2ccccc2)c(=O)[nH]1)C1CCS(=O)(=O)C1 (stereo not drawn)	x	x	x	x	-9.4%	x
COc1ccc(/C=N/NC(=O)c2ccccc2)cc1CN1CCN(c2ccc(F)cc2)CC1	0.8%	-11.5%	-2.4%	-16.2%	-5.0%	26.4%[12.7 µM]
S=C(Nc1cccc(Cl)c1Cl)Nn1cnnc1	u	16.8µM*	79.4µM*	u	u	3.98µM*
CCOCCn1ccc2c(OCC(=O)Nc3cccc(F)c3)cccc2c1=O	-0.5%	x	9.7%	-11.7%	-10.8%	-2.9%[59 µM]
CCN(CC)S(=O)(=O)c1ccc(OC)c(NC(=O)/C=C/c2ccco2)c1	u	u	-28.7%	-5.1%[11.4 µM]	70.8µM*	x
O=S(=O)(NCc1cccnc1)c1cccc2nsnc12	11.0%	-9.7%	u	-8.9%	4.6%	31.6µM*
O=C1C(NS(=O)(=O)c2ccc(Cl)cc2)=C(N2CCCCC2)C(=O)c2ccccc21	u	-18.0%	-12.6%	11.2µM*	5.62µM*	10µM*
COc1ccc(NS(=O)(=O)c2cc(NC(=O)c3ccccc3)ccc2N2CCOCC2)cc1	21.9%	-0.6%	12.5%	-28.6%	x	x
O=S(=O)(c1ccc(F)cc1)N1CCN(CC(O)COCc2ccccc2)CC1 (stereo not drawn)	u	-0.6%	-13.8%	5.62µM*	x	x
CN(C)S(=O)(=O)c1cc(NC(=O)c2ccc(-n3ccnc3)c([N+](=O)[O-])c2)ccc1Cl	19.7%	1.7%	-12.8%	-27.4%	-28.8%	44.7µM*
Cc1n[nH]c(=O)c2c(NC(=O)CSc3nc4ccccc4c(=O)n3-c3ccc(OC(F)F)cc3)oc(C)c12	9.6%	-15.9%	-14.8%	-23.4%	0.5%	4.3%[0.501 µM]
Cc1onc(-c2ccccc2Cl)c1C(=O)Nc1ccc(S(=O)(=O)N2CCCC2)cc1	13.6%	-18.6%	-15.6%	-17.2%	-12.4%	u
CCOc1cc(N2CCOCC2)c(OCC)cc1NC(=O)c1ccc(C)cc1	-0.7%	-8.1%	-20.3%	-27.9%	-36.9%	u
C/C=C\C=C/C(=O)Nc1cccc(C2=NOC3(C2)C[C@H](C(N)=O)N(C(=O)CC)C3)c1 (stereo partly drawn)	-38.7%	-19.4%	-20.1%	u	-0.4%	u
O=C1NC[C@@H](CCCCN2C[C@H](Cc3ccccc3)N(CC3CCCCC3)C(=O)C2=O)N(CC2CCCCC2)C1=O	x	3.4%	x	x	x	x
OCCNC1=NCCN1	17.4%	-1.1%	-8.1%	0.8%	-32.3%	-45.9%[12.7 µM]
SMILES	HP1b binding inh	PLK1 PBD inh	VDR inhibitor	JMJD2A Tudor inh	BAZ2B inh	G9a block
CSc1nc(-c2cccs2)c(C#N)c(=O)[nH]1	-0.4%	-15.1%	9.0%	-5.9%	-19.8%	44.7µM*
COc1cccc(C2/C(=C(\O)c3ccc4c(c3)OCCO4)C(=O)C(=O)N2CC2CCCO2)c1 (stereo not drawn)	5.5%	-0.2%	-5.3%	22.4µM*	-28.7%	u
O=C(c1ccco1)N1CCC2(CCCN(C(c3ccccc3)c3ccccc3)C2)CC1	x	x	35.5µM*	x	x	-6.8%[12.7 µM]
CCCn1c(=O)n(C)c(=O)c2c(SCC(=O)NCc3ccco3)nc(C3CC3)nc21	8.5%	-25.4%	1.6%	79.4µM*	-26.5%	9.1%
CCn1cc(C(=O)O)c(=O)c2cc(S(=O)(=O)N(C)C)ccc21	11.1%	1.6%	-8.5%	20µM*	-2.4%	u
O=C1C2C3C=CC(CC3)C2C(=O)N1c1ccccc1F (stereo not drawn)	26.5%	-6.4%	-5.6%	0.7%	4.6%	15.1%
Cc1cc(Nc2ccc(F)cc2)nc(-n2nc(C)cc2C)n1	15.8%[57 µM]	x	-7.7%	u	u	10.4%[59 µM]
CC1CN(C(=O)c2ccccc2OCc2ccccc2Cl)CC(C)O1 (stereo not drawn)	21.1%	-5.4%	-0.1%	-14.4%	-3.0%	1.6%[12.7 µM]
COc1ccc(/C=C2/SC(=O)N(CCC(=O)Nc3ccc(C)cc3)C2=O)cc1OC	x	x	x	x	-4.6%	-23.7%
O=C(OCc1nnc(-c2ccccc2)o1)c1ccc(S(=O)(=O)NCc2ccco2)cc1	u	-25.9%	-16.8%	79.4µM*	79.4µM*	9.2%[12.7 µM]
O=S1(=O)c2cccc3cccc(c23)N1CCBr	77.0%	-3.0%	0.4%	33.1%	49.6%	55.9%
N#Cc1c(Cl)cccc1Oc1ccc([S+](=O)([O-])N2CCN([S+](=O)([O-])c3c(F)cccc3F)CC2)cc1	x	x	x	-24.0%	x	x
S=c1[nH]nc(-c2cccnc2)o1	36.6%	-4.0%	1.0%	20µM*	u	u
COc1ccc(/C(C)=N/NC(=O)CNC(=O)/C=C\c2ccco2)cc1	-6.9%	u	-2.1%	u	79.4µM*	-28.6%
O=C(c1ccncc1)N1CCC2(CCCN(c3cccc(-c4ccccc4)c3)C2)CC1	x	x	44.7µM*	x	x	0.2%[12.7 µM]
Cc1ccc(NC(=O)CN(C)S(=O)(=O)c2ccc3[nH]c4c(c3c2)CCCC4)c(Cl)c1	6.4%	x	13.4%	u	-29.7%	11.2µM*
CC(=O)c1cccc(NC(=O)CN2C(=O)COc3ccc(Cl)cc32)c1	6.6%	-5.1%	-1.9%	9.2%	7.9%	8.7%[59 µM]
CCOC(=O)c1c(NC(=O)COc2ccc(CC)cc2)sc2c1CCCC2	42.9%	x	0.6%	13.8%	11.6%	-2.9%[59 µM]
